Screening results: PubChem BioAssay, several laboratories
BoNT-F LC inh = inhibitors of Botulinum neurotoxin F light chain protease. inhibition, % at 10 µM. hit rate 0.22% among 360,000. Multiplex microsphere protease cleavage assay, flow cytometry. AID 588497; in the data active = inhibition above about 35%, passing the limit was not always enough; inconclusive = no clear call, values can overlap the other calls; note: plate controls were buffer without enzyme for full effect and enzyme alone for no effect
Anthrax LF prot = inhibitors of Bacillus anthracis lethal factor protease | inhibition, % at 10 µM | P15917 | hit rate 0.12% among 360,000 | multiplex microsphere protease cleavage assay, LF; note: plate controls were buffer without enzyme for full effect and enzyme alone for no effect
Target sequence (P15917 whole entry, looked up): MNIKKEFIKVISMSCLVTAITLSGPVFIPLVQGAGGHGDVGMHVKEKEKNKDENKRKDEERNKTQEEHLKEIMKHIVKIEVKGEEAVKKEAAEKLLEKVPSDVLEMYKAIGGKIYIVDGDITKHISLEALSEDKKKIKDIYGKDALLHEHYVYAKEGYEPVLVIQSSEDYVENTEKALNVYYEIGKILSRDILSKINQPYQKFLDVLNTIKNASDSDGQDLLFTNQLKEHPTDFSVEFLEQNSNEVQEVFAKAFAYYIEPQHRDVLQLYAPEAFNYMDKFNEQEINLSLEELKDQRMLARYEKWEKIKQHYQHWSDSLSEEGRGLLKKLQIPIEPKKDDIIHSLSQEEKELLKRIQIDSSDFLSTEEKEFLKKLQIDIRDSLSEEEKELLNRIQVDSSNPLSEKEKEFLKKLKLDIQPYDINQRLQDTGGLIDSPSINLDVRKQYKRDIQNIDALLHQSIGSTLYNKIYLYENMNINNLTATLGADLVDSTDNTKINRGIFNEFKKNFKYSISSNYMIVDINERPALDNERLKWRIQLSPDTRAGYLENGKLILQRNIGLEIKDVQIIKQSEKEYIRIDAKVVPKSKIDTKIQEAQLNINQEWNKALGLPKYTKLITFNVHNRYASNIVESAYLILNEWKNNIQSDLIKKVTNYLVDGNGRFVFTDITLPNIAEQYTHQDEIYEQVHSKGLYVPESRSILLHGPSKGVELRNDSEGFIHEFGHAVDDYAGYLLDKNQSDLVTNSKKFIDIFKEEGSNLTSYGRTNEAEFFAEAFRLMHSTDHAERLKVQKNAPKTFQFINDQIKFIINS
SARS 3CLpro inh = SARS-CoV 3CLpro protease inhibition | P0C6X7 | recombinant SARS-CoV 3CLpro, quenched FRET peptide cleavage | inhibition, % at 6 µM | hit rate 0.14% among 290,000 | AID 1706; in the data active = inhibition above about 12%
BoNT A protease = blocks Botulinum neurotoxin A light chain protease. AID 588499. hit rate 0.17% among 360,000. inhibition, % at 10 µM. multiplex microsphere protease substrate cleavage, flow cytometry; note: plate controls were buffer without enzyme for full effect and enzyme alone for no effect
Autofluor counter = flagged as autofluorescent in microsphere protease counterscreen; compound autofluorescence counterscreen, microsphere flow cytometry; stronger effect = higher value; AID 624483; fluorescence intensity (test concentration not listed); hit rate 3.1% among 360,000; in the data active = fluorescence intensity above about 16000; inconclusive = no clear call, values can overlap the other calls
The depositor's hits bear a star; ? = inconclusive; . = no result shown. Only some compounds are listed: those with a hit (about 3.5% of all), similar ones and a draw of the others. Cut-off read from the data, not from the text of the source, unless noted: active = inhibition above about 30%; inconclusive = no clear call, values can overlap the other calls; inactive = below that.

SMILES | BoNT-F LC inh | Anthrax LF prot | SARS 3CLpro inh | BoNT A protease | Autofluor counter
C[C@H](CO)N1C[C@H](C)[C@@H](CN(C)C(=O)Oc2cccc3ccccc23)OCc2cn(nn2)CCCC1=O | 3 | -3 | . | 0 | 2909
CC(=NNC(=S)Nc1cccc(C)c1)c1ccccn1 | 25 | 7 | . | 6 | 4151
O=[N+]([O-])c1ccccc1/C=N/Nc1nc(N2CCCC2)nc(N2CCCC2)n1 | 3 | -8 | 2 | 0 | 3910
Cc1cccc(CCN=c2c([N+](=O)[O-])nn(-c3ccccc3)n2O)c1 | -1 | -1 | -6 | 0 | 2191
CCCNS(=O)(=O)c1ccc(NC(=O)c2cccnc2)cc1 | 1 | 0 | 3 | 0 | 20443*
CS(=O)(=O)NCCSCc1c(Cl)cccc1Cl | -2 | 0 | 1 | -2 | 17037*
O=C(N/N=C/c1ccc(Cl)cc1Cl)Nc1ccccc1 | 9 | -13 | 5 | 6 | 20342*
Cc1cc(C)c(C#N)c(SCc2ccccc2)n1 | 8 | -11 | 0 | 0 | 2419
O=C(OCCN1C(=O)c2cccc3c(N4CCOCC4)ccc(c23)C1=O)c1cccc(Cl)c1 | . | . | 0 | . | .
Cc1cc2ccccc2c(=O)n1CC(=O)NCC(=O)N1CCN(c2cccc(Cl)c2)CC1 | -1 | -3 | 0 | ? | 20243*
Cc1nnc(NC(=O)c2ccc(S(=O)(=O)N3CCCCC3)cc2)s1 | -8 | -5 | . | -1 | 4002
CC(=O)NCCn1ccc2ccccc21 | -8 | 3 | 1 | 0 | 2365
COc1ccc(-c2noc(CSc3nc4ccccc4c(=O)n3-c3ccccc3)n2)cc1 | -3 | -2 | 5 | -4 | 21618*
O=C(CSCCO)Nc1ccccc1 | 3 | -2 | -3 | 0 | 9041
O=C(CCN1C(=O)c2ccccc2C1=O)NCCC1=CCCCC1 | 8 | -16 | 1 | 8 | 20662*
CC(C)(C)n1ncc2c(=O)n(Cc3cc(F)c(Cl)cc3Cl)cnc21 | -2 | -5 | . | 0 | 3772
COc1ccc(NC(=O)Cn2nc(C(F)(F)F)c3c2CCCC3)cc1OC | -7 | -2 | 1 | ? | 22117*
CCS(=O)(=O)CCn1c([N+](=O)[O-])cnc1C | -9 | -1 | -2 | 0 | 4441
COc1ccc(Cl)cc1NC(=O)[C@@]1(CC(=O)O)CC(/C=C/c2ccccc2)=NO1 | 10 | 1 | -6 | -2 | 3854
CCOc1ccc(-c2csc(C3COc4ccccc4O3)n2)cc1 (centres undefined) | -3 | 0 | 0 | 1 | 23266*
O=C(O)C1CCCCC1C(=O)NCc1ccccc1 (centres undefined) | 2 | -1 | -4 | 1 | 5715
CCC(C)C(CO)NCCCn1ccc(NC(=O)OCc2ccccc2)nc1=O (centres undefined) | -2 | -4 | . | 0 | 3244
O=C(c1ccco1)n1c(=S)nc2ccccn21 | 2 | 0 | 1 | 1 | 22668*
CCOC(=O)CC(=O)CSc1ccc2nnc(-c3cccc(F)c3)n2n1 | -4 | 2 | 1 | ? | 16650*
Cc1ccc(S(=O)(=O)N2CCN(C(=O)N(C)C)CC2)cc1C | -8 | -1 | -2 | 1 | 2982
SMILES | BoNT-F LC inh | Anthrax LF prot | SARS 3CLpro inh | BoNT A protease | Autofluor counter
CC(=O)Nc1ccc(NC(=O)CN(c2cccc(C(C)=O)c2)S(C)(=O)=O)cc1 | 1 | -4 | 1 | 0 | 4595
CN1C(=O)CC(N2CCN(C(=O)CN3CCCC3)CC2)C1=O (centres undefined) | -6 | 1 | -2 | -2 | 24470*
Cn1c(CS(=O)Cc2c(Cl)cccc2Cl)nnc1SCc1c(Cl)cccc1Cl (centres undefined) | -1 | -2 | -5 | -1 | 16613*
COc1c(C(=O)NC(=S)Nc2nnn(C)n2)cc2ccccc2c1Br | 11 | -5 | -3 | 1 | 4197
CCOC(=O)C1CCN(C(=O)c2cccnc2Cl)CC1 | -1 | -2 | -3 | 0 | 20039*
Cc1cc(C)c(C#N)c(OCC(=O)c2ccc(Br)cc2)n1 | 0 | 1 | -1 | ? | 23283*
NC(=O)CN(c1ccc(Oc2ccccc2)cc1)S(=O)(=O)c1ccccc1 | 0 | -1 | -4 | 0 | 5606
COc1ccc(NC2CCCN(C(=O)c3cccc(C(F)(F)F)c3)C2)cc1OC (centres undefined) | -4 | 3 | 5 | -5 | 6132
Cc1ccc2nc(-c3ccc4c(c3)NC(=O)CO4)cn2c1 | -12 | -4 | -1 | -1 | 4508
COc1ccc(CCN=c2c([N+](=O)[O-])nn(-c3cccc(C)c3)n2O)cc1OC | 40* | -4 | 6 | 4 | 4431
CCCCOC(=O)c1ccc(NC(=O)CSC2=Nc3ccccc3C3CC=NN23)cc1 (centres undefined) | -4 | -2 | 3 | -1 | 22279*
CC(C)OC(=O)c1ccc(Cn2nnc3ccccc3c2=O)cc1 | 7 | 0 | 6 | 4 | 20849*
O=C(Nc1c(C(=O)N2CCCC2)cnn1-c1ccccc1)c1cccc(F)c1 | -4 | 2 | 1 | ? | 21118*
O=Cc1ccc(-c2cccs2)s1 | -9 | -5 | . | 1 | 2852
Cc1nc(=O)c(-c2ccccc2)c(C)n1-c1ccccc1 | -8 | -6 | 2 | -1 | 3803
O=C(O)CCn1nnc2ccccc21 | 1 | 0 | 1 | 0 | 4191
CC(C)OCCCNC(=O)c1ccncc1 | 3 | 2 | -1 | 2 | 18964*
COc1ccccc1N1CCN(/N=C/c2cc(OC)c(OC)c(OC)c2)CC1 | -8 | -6 | 3 | -3 | 9864
CC1(C)Cc2ccccc2-c2nnc(SCC(=O)N3CCc4ccccc43)n21 | -3 | -3 | -5 | -2 | 24428*
CC(=O)Nc1ccc(S(=O)(=O)N(C)c2ccccc2)cc1 | -24 | -4 | 3 | -2 | 9834
O=c1c2ccccc2ccc2ccccc12 | 1 | -7 | . | 0 | 3746
CCn1c(SCC(=O)Nc2cc(C)on2)nc2c1c(=O)n(C)c(=O)n2C | -3 | -2 | 1 | ? | 24541*
O=S1(=O)N=C(N2CCN(Cc3ccc4c(c3)OCO4)CC2)c2ccccc21 | -13 | -2 | -9 | -1 | 11274
CCN(CC)c1ccc2cc(C(=O)NCc3ccc(F)cc3)c(=N)oc2c1 | 16 | 9 | -18 | 18 | 11232
CC(C)C(=O)Nc1nnc(S(=O)(=O)N2CCCCCC2)s1 | -15 | -7 | 11 | 0 | 4968
Cc1ccc(C(=O)COc2nc(C)cc(C)c2C#N)cc1 | -3 | 0 | 5 | -1 | 22443*
CCC(CC)NCc1ccc(OC)cc1OC | -4 | 2 | 1 | -1 | 22992*
Cc1ccc(NC(=O)CC2NCCNC2=O)cc1 (centres undefined) | 4 | -2 | 5 | 0 | 3699
COC(=O)c1ccccc1NC(=S)NC(=O)COc1ccccc1Cl | -6 | -6 | -3 | ? | 20710*
CC1(C)CC(=O)C(C(c2cccnc2)C2C(=O)CC(C)(C)CC2=O)C(=O)C1 | 6 | 1 | 1 | 2 | 22323*
